The panel holds about 83,000 compounds, 20% with a hit somewhere; the sample as a whole holds those more often.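 A percent growth of 40 corresponds to 60% growth inhibition; 0 means no net growth; -100 means all cells died. Active threshold: below 10.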 A number with no mark means an inactive call. Calls of active or inactive are those of the source.

In the assay the test system is M14 melanoma. Description: NCI-60 one-dose screen, 48 h (100 = growth as untreated, 0 = no growth, -100 = all killed). As to conditions: 10 µM unless noted.
On to `COc1ccc(/C=N/Nc2cc(=O)[nH]c3ccc(Cl)cc23)cc1`, for which the growth was 54.8%.

For `CCCCCCN(CCCCCC)c1ccc(/C=C2/SC(=O)NC2=O)c(C)c1`, the growth is 90.1%.

Regarding `CC(=O)Oc1ccccc1C(=O)N=C1[Se]CCCN1C(=O)c1ccccc1OC(C)=O`, the growth was -10.4% (active).

Consider `CC(C)OC(=O)Nc1ccc(-c2nc(-c3cccc(OCCN4CCOCC4)c3)c(-c3ccnc(Br)c3)[nH]2)cc1`, for which the growth was 30.5%.

On to `Cc1cc2nc3ccc(N=Nc4ccc(N(C)C)cc4)cc3n(-c3ccccc3)c-2cc1=N`, for which the growth is -78.4% (active).

Turning to `CCCCn1c(-c2ccc(-c3nc(-c4ccc(Cl)cc4)no3)cc2)nc(-c2ccccc2)c1-c1ccccc1`, the growth is 94.4%.

As to `Oc1c(I)cc(I)cc1CNCCCN(Cc1ccccn1)Cc1ccccn1`, the growth is -72% (active).

As to `C/C(=N/NC(N)=S)c1sc(Nc2cccc(Cl)c2)nc1C`, the growth was 88.3%.

As to `Cc1nn(-c2ccccc2)c2c1N=c1s/c(=C\c3ccc(C(F)(F)F)cc3)c(=O)n1CN2`, the growth was 69.4%.

Turning to `O=C(O)CCC(=O)Nc1nnc(-c2ccccc2)s1`, the growth was 102%.

For the compound `Oc1ccc(Cl)cc1Cc1cc(Cl)cc(Cl)c1O`, the growth is 65.9%.

For the compound `O=c1c2cccc(Cl)c2sc2c(NCCCNCCO)nc3ccccc3c12`, the growth was -72.7% (active).

On to `COc1cc(C2CC(c3cccc(Br)c3)=NN2C(C)=O)cc(OC)c1OC` (stereo not drawn), for which the growth is 8.38% (active).

Consider `COc1ccc(-c2nc(NN)c3c(C)nn(-c4ccc(F)cc4)c3n2)cc1`, for which the growth is 26.4%.

In the case of `CCOC(=O)NCCc1ccccc1`, the growth is 110%.

Turning to `COc1ccccc1/C=C1\Oc2cc(OCCN3CCC(Cc4ccccc4)CC3)ccc2C1=O`, the growth is 65.9%.

In the case of `O=C(COc1ccc(/C=C2\Cc3ccc(Cl)cc3C2=O)cc1)Nc1nc2ccccc2s1`, the growth was 103%.

With `CCc1cccc2c3c(sc12)C(c1ccc(F)cc1)C(C#N)=C(N)O3` (stereo not drawn), the growth is 19.2%.

Take `Cc1ccc(C(=O)N/N=C/c2cccc([N+](=O)[O-])c2)cn1`: the growth is 112%.

On to `CCOC(=O)C1=C(N)Oc2c(sc3c(C)cccc23)C1c1ccc(Cl)cc1` (stereo not drawn), for which the growth is 20.6%.

Turning to `COc1ccc(-n2c(N)c(-c3nc4ccccc4[nH]3)cc(C#N)c2=O)cc1`, the growth was 109%.

As to `Cc1cc2nc3cc(C)c(N)cc3[n+](-c3ccccc3)c2cc1N`, the growth was 89.5%.

Regarding `COc1c(N2CC3CCCN(C(C)=O)C3C2)c(F)cc2c(=O)c(C(=O)N[C@H]3C(O)[C@@H](O)C(CO)O[C@H]3O)cn(C3CC3)c12` (stereo partly drawn), the growth was 110%.

`COc1ccc(C2CC(c3ccc(Nc4nc(Nc5ccc(F)cc5)nc(Nc5ccc(Cl)cc5)n4)cc3)=NN2C(C)=O)cc1` (stereo not drawn): the growth was 104%.

Take `O=c1[nH][n+](-c2ccc(Br)cc2)no1`: the growth is 74%.

With `O=C(CSc1nccc(Nc2ccc(S(=O)(=O)Nc3nccs3)cc2)n1)c1ccc(C(F)(F)F)cc1`, the growth is 100%.

As for `COc1cc(C2CC(c3ccc(N(C)C)cc3)=NN2C(C)=O)cc(OC)c1OC` (stereo not drawn), the growth was 19.4%.

Take `COc1ccc2c(c1)c(-c1ccc(-c3cn(C)c4ccc(OC)cc34)o1)cn2C`: the growth was 71.2%.

On to `COc1ccc(CN2c3ccccc3CCc3ccccc32)cc1F`, for which the growth was -8.51% (active).

Take `CC(=O)N1N=C(c2ccc(Nc3nc(Nc4ccc(F)cc4)nc(Nc4ccc(Cl)cc4)n3)cc2)CC1c1ccc(Cl)cc1` (stereo not drawn): the growth is 108%.

On to `COc1ccc(OC)c(/C=C/c2nnc(Nc3ccccc3)o2)c1`, for which the growth was 110%.

Turning to `COc1cc2cc(Oc3ccc(NC(=O)Nc4ccc(Cl)c(C(F)(F)F)c4)cc3)c(C)nc2cc1OCCN1CCOCC1`, the growth was 19.2%.

For the compound `CCOC(=O)C1=C(N)Oc2c(sc3c(C)cccc23)C1c1ccc(F)cc1` (stereo not drawn), the growth is 10.6%.

For the compound `NCCCNc1nc2ccccc2c2c(=O)c3cccc(F)c3sc12`, the growth was 10%.

For `CCc1ccc(Oc2c(-c3ccc(OCc4ccc(Cl)cc4)cc3O)n[nH]c2C(F)(F)F)cc1`, the growth is 30.5%.

As for `COc1ccc2sc3c(NCCCNCCO)nc4ccccc4c3c(=O)c2c1`, the growth is -66.6% (active).

For `COc1nc2ccccc2cc1-c1nc2c(cnn2-c2ccc(Br)cc2)c(=O)[nH]1`, the growth was -7.56% (active).

Regarding `Cc1oc2nc[nH]c(=O)c2c1C(=O)/C=C/c1ccc(Br)cc1`, the growth is 15.4%.

Values taken from PubChem BioAssay (NCI).
